Laboratory results reported in PubChem BioAssay (NCI).
The panel holds about 83,000 compounds, 20% with a hit somewhere; the sample as a whole holds those more often.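 96-well plates, one dose, 48 hours. Percent growth reported; active if below 10.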 Calls of active or inactive are those of the source.

Tests used:
Assay in all cases: NCI-60 one-dose screen, 48 h (100 = growth as untreated, 0 = no growth, -100 = all killed)
Conditions in all cases: 10 µM unless noted
NCI-H226 lung = test system: NCI-H226 lung
NCI-H322M lung = test system: NCI-H322M lung
HOP-62 NSCLC = test system: HOP-62 NSCLC
NCI-H460 lung = test system: NCI-H460 lung
HOP-92 NSCLC = test system: HOP-92 NSCLC
NCI-H522 lung = test system: NCI-H522 lung
A549/ATCC NSCLC = test system: A549/ATCC NSCLC
786-0 renal = test system: 786-0 renal
DU-145 prostate = test system: DU-145 prostate
K-562 leukemia = test system: K-562 leukemia
MALME-3M melanoma = test system: MALME-3M melanoma
MDA-MB-231 breast = test system: MDA-MB-231 breast
RXF 393 renal = test system: RXF 393 renal
SF-268 CNS = test system: SF-268 CNS
SF-295 CNS = test system: SF-295 CNS
SF-539 CNS = test system: SF-539 CNS
UACC-257 melanoma = test system: UACC-257 melanoma
M14 melanoma = test system: M14 melanoma
COLO 205 colon = test system: COLO 205 colon

Measured: growth

CCN(CC)CC(O)CNc1c2ccc(Cl)cc2nc2ccc(OC)cc12 (stereo not given)
inactive: NCI-H226 lung 46.7% | SF-268 CNS 14.8% | SF-295 CNS 10.8%
active: NCI-H322M lung -27.1% | HOP-62 NSCLC -47.1% | NCI-H460 lung 0.742% | HOP-92 NSCLC -13.9% | NCI-H522 lung -65.7% | A549/ATCC NSCLC -72.9% | 786-0 renal -16.1% | DU-145 prostate -26.4% | K-562 leukemia -10.3% | MALME-3M melanoma -98.4% | MDA-MB-231 breast -33.4% | RXF 393 renal -80.8% | SF-539 CNS -61.3% | UACC-257 melanoma -87% | M14 melanoma -94.2%

CN1CCC(=C2c3ccccc3C=Cc3ccccc32)CC1
active: MDA-MB-231 breast 8.64%
inactive: NCI-H226 lung 96% | NCI-H322M lung 104% | HOP-62 NSCLC 83.4% | NCI-H460 lung 93.3% | HOP-92 NSCLC 67% | NCI-H522 lung 39% | A549/ATCC NSCLC 91.1% | 786-0 renal 67.5% | MALME-3M melanoma 105% | RXF 393 renal 51.6% | SF-268 CNS 79.8% | SF-295 CNS 88.1% | SF-539 CNS 87.4% | UACC-257 melanoma 81.7% | M14 melanoma 91.7%

N=C(N)c1ccc(-c2ccc(-c3ccc(Cl)cn3)s2)cc1
inactive: NCI-H226 lung 83.8% | HOP-62 NSCLC 56.3% | HOP-92 NSCLC 34.7% | NCI-H522 lung 48.7% | A549/ATCC NSCLC 27.6% | 786-0 renal 52.9% | DU-145 prostate 37.6% | MALME-3M melanoma 77.9% | RXF 393 renal 52% | SF-268 CNS 79.8% | SF-539 CNS 40.2% | UACC-257 melanoma 94.2%
active: NCI-H322M lung 4.72% | NCI-H460 lung -46.5% | K-562 leukemia -9.89% | MDA-MB-231 breast -46.5% | SF-295 CNS -41.4% | M14 melanoma 3.24%

C[C@H]1[C@H](C)CC[C@]2(C(=O)N3CCN(C)CC3)CC[C@]3(C)C(=CC[C@@H]4[C@@]5(C)C/C(=C/c6cccnc6)C(=O)C(C)(C)[C@@H]5CC[C@]43C)[C@H]12
active: NCI-H226 lung -57.2% | NCI-H322M lung -52.8% | HOP-62 NSCLC -95.9% | NCI-H460 lung -65.1% | HOP-92 NSCLC -81.7% | NCI-H522 lung -79.3% | A549/ATCC NSCLC -73.7% | 786-0 renal -85% | DU-145 prostate -81.5% | K-562 leukemia -46.3% | MALME-3M melanoma -87.3% | MDA-MB-231 breast -80.1% | RXF 393 renal -94.4% | SF-268 CNS -80.3% | SF-295 CNS -84.6% | SF-539 CNS -84.6% | UACC-257 melanoma -65.3% | M14 melanoma -81.8%

O=C1/C(=C/c2ccc([N+](=O)[O-])cc2)COc2ccc(O)c(O)c21
inactive: NCI-H226 lung 50.9% | NCI-H322M lung 42.7% | A549/ATCC NSCLC 34.5% | COLO 205 colon 16.3% | SF-295 CNS 83.7% | UACC-257 melanoma 40.3%
active: HOP-62 NSCLC 4.16% | NCI-H460 lung -17.2% | HOP-92 NSCLC -4.37% | NCI-H522 lung -52.7% | 786-0 renal -60.5% | DU-145 prostate -19.1% | K-562 leukemia 5.31% | MALME-3M melanoma -44.2% | MDA-MB-231 breast -27.1% | SF-268 CNS -25.3% | SF-539 CNS -91.6%

CC(=O)Nc1ccc(C(=O)/C=C/c2ccccc2)cc1
inactive: NCI-H226 lung 83.5% | NCI-H322M lung 88.9% | HOP-62 NSCLC 101% | NCI-H460 lung 98.3% | HOP-92 NSCLC 47.8% | NCI-H522 lung 53% | A549/ATCC NSCLC 76.3% | 786-0 renal 58.3% | COLO 205 colon 102% | DU-145 prostate 89.8% | K-562 leukemia 79.9% | MALME-3M melanoma 104% | MDA-MB-231 breast 93.2% | RXF 393 renal 97.4% | SF-268 CNS 85.4% | SF-295 CNS 104% | SF-539 CNS 96.6% | UACC-257 melanoma 70.3%

CC(=O)c1ccc2c(c1)CCN2
inactive: NCI-H226 lung 102% | NCI-H322M lung 101% | HOP-62 NSCLC 96.8% | NCI-H460 lung 117% | HOP-92 NSCLC 82.5% | NCI-H522 lung 91% | A549/ATCC NSCLC 98% | 786-0 renal 108% | COLO 205 colon 102% | DU-145 prostate 104% | K-562 leukemia 111% | MDA-MB-231 breast 96.1% | RXF 393 renal 107% | SF-268 CNS 98.9% | SF-295 CNS 125% | SF-539 CNS 101% | UACC-257 melanoma 104%

C/C(=N\NC(=O)Cn1c(-c2ccc(S(C)(=O)=O)cc2)nc2cc(Cl)ccc21)c1ccc(Cl)cc1
inactive: NCI-H226 lung 79% | NCI-H322M lung 86% | HOP-62 NSCLC 80.9% | NCI-H460 lung 82.8% | HOP-92 NSCLC 86.2% | NCI-H522 lung 74.9% | A549/ATCC NSCLC 66.7% | 786-0 renal 92.1% | DU-145 prostate 90% | K-562 leukemia 62.9% | MALME-3M melanoma 90.3% | MDA-MB-231 breast 73.4% | RXF 393 renal 79.3% | SF-268 CNS 72.4% | SF-295 CNS 81.1% | SF-539 CNS 83.1% | UACC-257 melanoma 79.2% | M14 melanoma 81%

O=C(NCCOCCOCCOCCNC(=O)c1cc2c(o1)C(=O)c1ccccc1C2=O)NC12CC3CC(CC(C3)C1)C2
active: NCI-H226 lung -80.4% | NCI-H322M lung -59.5% | HOP-62 NSCLC -58% | NCI-H460 lung -71% | NCI-H522 lung -27.7% | A549/ATCC NSCLC -47.6% | 786-0 renal 3.51% | DU-145 prostate -96% | K-562 leukemia 7.09% | MALME-3M melanoma -94.5% | RXF 393 renal -52.9% | SF-268 CNS -5.16% | SF-295 CNS -91.9% | SF-539 CNS -63.5% | UACC-257 melanoma -77% | M14 melanoma -40.2%
inactive: HOP-92 NSCLC 43.5% | MDA-MB-231 breast 18.5%

CN(C)c1ccc(C#Cc2c(F)cccc2Cl)cc1
inactive: NCI-H226 lung 90.4% | NCI-H322M lung 86.7% | HOP-62 NSCLC 71.8% | NCI-H460 lung 98.9% | HOP-92 NSCLC 79.5% | NCI-H522 lung 65.1% | A549/ATCC NSCLC 87.5% | 786-0 renal 112% | DU-145 prostate 101% | K-562 leukemia 95.5% | MALME-3M melanoma 93.4% | MDA-MB-231 breast 66.2% | RXF 393 renal 112% | SF-268 CNS 87.7% | SF-295 CNS 76.5% | SF-539 CNS 94.6% | UACC-257 melanoma 91.2% | M14 melanoma 100%

Clc1ccc(-c2nnc(Cn3ccnc3)o2)cc1
inactive: NCI-H226 lung 102% | NCI-H322M lung 113% | HOP-62 NSCLC 89.3% | NCI-H460 lung 112% | HOP-92 NSCLC 132% | NCI-H522 lung 115% | A549/ATCC NSCLC 100% | 786-0 renal 94% | DU-145 prostate 115% | K-562 leukemia 95.8% | MALME-3M melanoma 120% | MDA-MB-231 breast 102% | SF-268 CNS 103% | SF-295 CNS 119% | SF-539 CNS 98.9% | UACC-257 melanoma 111% | M14 melanoma 87.1%

Clc1cnc(Nc2ccc(OCCN3CCCC3)cc2)nc1NCc1ccco1
inactive: NCI-H322M lung 19.9% | HOP-62 NSCLC 11.7% | NCI-H522 lung 55.2% | A549/ATCC NSCLC 11.3% | 786-0 renal 23.7% | DU-145 prostate 17.5% | K-562 leukemia 16.4% | MALME-3M melanoma 26.1% | SF-268 CNS 21.1% | SF-295 CNS 31.2% | UACC-257 melanoma 49.1% | M14 melanoma 35.1%
active: NCI-H226 lung -9.35% | NCI-H460 lung 3.25% | HOP-92 NSCLC 5.42% | MDA-MB-231 breast -5.14% | RXF 393 renal -37.7% | SF-539 CNS -14.2%

Cc1nn(Cc2ccccc2)cc1C(=O)Nc1sc2c(c1C(N)=O)CCC(=O)C2
active: NCI-H522 lung -3.17% | SF-539 CNS 9.16%
inactive: NCI-H226 lung 71.9% | NCI-H322M lung 96.2% | HOP-62 NSCLC 84.6% | NCI-H460 lung 86% | HOP-92 NSCLC 31.2% | A549/ATCC NSCLC 84.7% | 786-0 renal 70.1% | DU-145 prostate 67.6% | K-562 leukemia 10.5% | MALME-3M melanoma 27.6% | MDA-MB-231 breast 25% | RXF 393 renal 31.4% | SF-268 CNS 20.5% | SF-295 CNS 79.7% | UACC-257 melanoma 70.7% | M14 melanoma 16.7%

Cc1ccc(S(=O)(=O)NN/C(N)=N\S(=O)(=O)c2cc(C)c(Cl)cc2SCc2ccccc2)cc1
active: RXF 393 renal 8.06%
inactive: NCI-H226 lung 90.4% | NCI-H322M lung 168% | HOP-62 NSCLC 82.4% | NCI-H460 lung 110% | HOP-92 NSCLC 71% | NCI-H522 lung 29.9% | A549/ATCC NSCLC 56.7% | 786-0 renal 93.4% | COLO 205 colon 115% | DU-145 prostate 115% | K-562 leukemia 57.8% | MALME-3M melanoma 76.1% | MDA-MB-231 breast 92.5% | SF-268 CNS 102% | SF-295 CNS 95% | SF-539 CNS 73.9% | UACC-257 melanoma 97.3%

CN1CCN(c2ccc3nc(/N=C/c4ccc5sc(-c6ccc([N+](=O)[O-])cc6)nc5c4)sc3c2)CC1
inactive: NCI-H226 lung 97.9% | NCI-H322M lung 105% | HOP-62 NSCLC 120% | NCI-H460 lung 103% | HOP-92 NSCLC 111% | NCI-H522 lung 95% | A549/ATCC NSCLC 98.6% | 786-0 renal 101% | DU-145 prostate 106% | K-562 leukemia 90.6% | MALME-3M melanoma 96.7% | MDA-MB-231 breast 112% | RXF 393 renal 129% | SF-268 CNS 111% | SF-295 CNS 96% | SF-539 CNS 93.4% | UACC-257 melanoma 101% | M14 melanoma 104%
